# Reference: PMC7862700, “An all-to-all approach to the identification of sequence-specific readers for epigenetic DNA modifications on cytosine”
# How the values were obtained:
# Experiment in all cases: DAPPL (digital affinity profiling via proximity ligation, sequencing); 10 mM Tris-HCl pH 7.5, 50 mM NaCl, 1 mM DTT, 4% glycerol, room temperature, 30 min; GST-TFs on glutathione beads, 16-mer random dsDNA library, 0.1% formaldehyde crosslink after washing; high values mean tight binding
# Conditions in all cases: protein: recombinant; tags: N-terminal GST; dsDNA, one strand shown
# ERF = target: T1, ERF (Homo sapiens, UniProt P50548 1-548)
# T1 sequence: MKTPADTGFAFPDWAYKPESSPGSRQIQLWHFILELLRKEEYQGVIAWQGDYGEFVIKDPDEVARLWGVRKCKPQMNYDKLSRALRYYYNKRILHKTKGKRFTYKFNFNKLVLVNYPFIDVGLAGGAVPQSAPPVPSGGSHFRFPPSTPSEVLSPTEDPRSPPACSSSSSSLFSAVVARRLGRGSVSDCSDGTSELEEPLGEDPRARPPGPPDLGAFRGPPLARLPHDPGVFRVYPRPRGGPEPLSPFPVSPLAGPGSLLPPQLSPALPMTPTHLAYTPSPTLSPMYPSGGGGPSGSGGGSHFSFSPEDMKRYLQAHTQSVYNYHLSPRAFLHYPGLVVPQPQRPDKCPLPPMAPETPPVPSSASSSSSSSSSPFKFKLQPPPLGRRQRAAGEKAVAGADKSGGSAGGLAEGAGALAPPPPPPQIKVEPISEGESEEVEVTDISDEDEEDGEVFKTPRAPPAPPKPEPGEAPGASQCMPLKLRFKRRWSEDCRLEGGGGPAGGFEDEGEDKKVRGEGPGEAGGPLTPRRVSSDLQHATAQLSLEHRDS
# Outline: (§1)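 GST fusions of human transcription factors were expressed in yeast and captured with glutathione beads. Once given DNA barcodes and pooled alongside a tag-only sample, they were incubated for 30 min at room temperature with 200 nmole of a random double-stranded 16-mer DNA library in Tris/NaCl/DTT/glycerol buffer, then washed, crosslinked (0.1% formaldehyde), proximity-ligated, PCR-amplified and sequenced on an Illumina NextSeq500. The binding signal of each hexamer is its read frequency for a factor divided by its frequency for the tag-only sample.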
# ETV3L = target: T2, ETV3L (Homo sapiens, UniProt Q6ZN32 1-361)
# T2 sequence: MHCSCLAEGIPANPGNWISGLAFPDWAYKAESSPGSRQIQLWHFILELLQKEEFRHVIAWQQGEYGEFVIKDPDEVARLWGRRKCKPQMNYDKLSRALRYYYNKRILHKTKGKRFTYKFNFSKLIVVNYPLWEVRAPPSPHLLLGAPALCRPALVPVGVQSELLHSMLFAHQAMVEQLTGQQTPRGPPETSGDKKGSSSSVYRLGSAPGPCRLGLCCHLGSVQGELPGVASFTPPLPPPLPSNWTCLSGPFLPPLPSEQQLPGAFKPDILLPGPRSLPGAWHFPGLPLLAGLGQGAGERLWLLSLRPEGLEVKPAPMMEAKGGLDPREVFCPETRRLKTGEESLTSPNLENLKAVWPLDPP
# Outline: as §1
# ETS2 = target: T3, ETS2 (Homo sapiens, UniProt P15036 1-469)
# T3 sequence: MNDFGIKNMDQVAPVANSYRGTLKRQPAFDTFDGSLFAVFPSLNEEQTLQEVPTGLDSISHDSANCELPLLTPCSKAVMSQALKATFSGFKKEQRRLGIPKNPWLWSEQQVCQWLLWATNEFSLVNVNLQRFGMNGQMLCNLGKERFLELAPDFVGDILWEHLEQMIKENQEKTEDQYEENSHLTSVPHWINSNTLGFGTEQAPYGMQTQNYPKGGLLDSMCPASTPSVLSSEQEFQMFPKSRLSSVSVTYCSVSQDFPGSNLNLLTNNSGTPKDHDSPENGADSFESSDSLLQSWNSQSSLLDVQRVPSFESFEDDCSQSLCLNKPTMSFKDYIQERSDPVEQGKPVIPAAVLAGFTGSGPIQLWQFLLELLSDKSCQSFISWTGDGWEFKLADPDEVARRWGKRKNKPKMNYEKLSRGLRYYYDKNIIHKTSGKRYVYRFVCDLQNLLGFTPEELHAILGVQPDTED
# Outline: as §1
# SPDEF = target: T4, SPDEF (Homo sapiens, UniProt O95238 1-335)
# T4 sequence: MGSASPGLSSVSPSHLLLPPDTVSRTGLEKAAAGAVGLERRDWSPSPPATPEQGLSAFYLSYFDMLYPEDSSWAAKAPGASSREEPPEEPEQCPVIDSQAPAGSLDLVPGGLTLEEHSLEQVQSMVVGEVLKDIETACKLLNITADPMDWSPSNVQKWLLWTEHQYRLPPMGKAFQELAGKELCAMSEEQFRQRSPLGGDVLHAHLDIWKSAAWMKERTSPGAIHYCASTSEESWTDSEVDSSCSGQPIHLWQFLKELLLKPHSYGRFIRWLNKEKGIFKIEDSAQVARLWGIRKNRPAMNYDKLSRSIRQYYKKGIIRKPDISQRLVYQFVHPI
# Outline: as §1
# ETV7 = target: T5, ETV7 (Homo sapiens, UniProt Q9Y603 1-341)
# T5 sequence: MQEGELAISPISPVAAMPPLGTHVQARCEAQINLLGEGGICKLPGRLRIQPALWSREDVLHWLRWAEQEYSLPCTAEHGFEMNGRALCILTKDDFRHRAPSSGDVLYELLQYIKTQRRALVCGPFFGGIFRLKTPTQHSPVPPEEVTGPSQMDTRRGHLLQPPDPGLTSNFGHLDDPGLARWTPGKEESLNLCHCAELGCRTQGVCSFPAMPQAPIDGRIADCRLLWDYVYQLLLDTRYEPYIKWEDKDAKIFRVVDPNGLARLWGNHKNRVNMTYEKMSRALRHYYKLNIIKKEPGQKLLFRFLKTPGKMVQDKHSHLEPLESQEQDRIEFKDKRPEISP
# Outline: as §1
# ELF5 = target: T6, ELF5 (Homo sapiens, UniProt Q9UKW6-2 1-255)
# T6 sequence: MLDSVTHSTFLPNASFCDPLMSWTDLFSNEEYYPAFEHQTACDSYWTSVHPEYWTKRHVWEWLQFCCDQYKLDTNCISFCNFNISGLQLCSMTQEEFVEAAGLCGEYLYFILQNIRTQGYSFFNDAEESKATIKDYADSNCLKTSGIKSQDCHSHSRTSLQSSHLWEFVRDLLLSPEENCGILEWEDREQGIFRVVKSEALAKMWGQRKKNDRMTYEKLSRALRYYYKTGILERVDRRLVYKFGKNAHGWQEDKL
# Outline: as §1
# ETV3 = target: T7, ETV3 (Homo sapiens, UniProt P41162-2 1-143)
# T7 sequence: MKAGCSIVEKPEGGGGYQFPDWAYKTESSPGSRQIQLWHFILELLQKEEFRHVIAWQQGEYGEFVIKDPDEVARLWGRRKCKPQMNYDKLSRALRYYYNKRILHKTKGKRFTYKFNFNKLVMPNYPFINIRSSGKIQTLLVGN
# Outline: as §1
# ETV6 = ETV6 (Homo sapiens, UniProt P41212 1-452)
# Outline: as §1
# ETV6, sequence (P41212 whole entry): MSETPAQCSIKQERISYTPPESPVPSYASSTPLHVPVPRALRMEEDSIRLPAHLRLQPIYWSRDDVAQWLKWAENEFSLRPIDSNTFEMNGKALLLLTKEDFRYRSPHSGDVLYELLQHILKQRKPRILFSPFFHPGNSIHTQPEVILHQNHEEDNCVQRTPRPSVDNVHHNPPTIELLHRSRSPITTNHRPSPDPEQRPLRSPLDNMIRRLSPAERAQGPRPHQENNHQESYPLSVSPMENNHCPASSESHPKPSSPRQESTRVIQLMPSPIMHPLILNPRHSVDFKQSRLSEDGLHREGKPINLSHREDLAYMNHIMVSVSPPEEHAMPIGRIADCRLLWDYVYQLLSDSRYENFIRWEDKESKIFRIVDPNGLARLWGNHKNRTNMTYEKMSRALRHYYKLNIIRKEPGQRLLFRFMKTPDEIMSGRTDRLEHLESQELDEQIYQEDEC
Sequence,binding signal (ERF),binding signal (ETV3L),binding signal (ETS2),binding signal (SPDEF),binding signal (ETV7),binding signal (ELF5),binding signal (ETV3),binding signal (ETV6)
TACCTA,"1.25 fold enrichment (6-mer frequency, TF over GST control)","1.28 fold enrichment (6-mer frequency, TF over GST control)","1.31 fold enrichment (6-mer frequency, TF over GST control)","1.19 fold enrichment (6-mer frequency, TF over GST control)","1.27 fold enrichment (6-mer frequency, TF over GST control)","1.23 fold enrichment (6-mer frequency, TF over GST control)","1.2 fold enrichment (6-mer frequency, TF over GST control)","1.29 fold enrichment (6-mer frequency, TF over GST control)"
AACATA,"1.32 fold enrichment (6-mer frequency, TF over GST control)","1.24 fold enrichment (6-mer frequency, TF over GST control)","1.23 fold enrichment (6-mer frequency, TF over GST control)","1.19 fold enrichment (6-mer frequency, TF over GST control)","1.31 fold enrichment (6-mer frequency, TF over GST control)","1.3 fold enrichment (6-mer frequency, TF over GST control)","1.27 fold enrichment (6-mer frequency, TF over GST control)","1.27 fold enrichment (6-mer frequency, TF over GST control)"
CTTCTG,"1.28 fold enrichment (6-mer frequency, TF over GST control)","1.47 fold enrichment (6-mer frequency, TF over GST control)","1.34 fold enrichment (6-mer frequency, TF over GST control)","1.26 fold enrichment (6-mer frequency, TF over GST control)","1.2 fold enrichment (6-mer frequency, TF over GST control)","1.39 fold enrichment (6-mer frequency, TF over GST control)","1.28 fold enrichment (6-mer frequency, TF over GST control)","1.38 fold enrichment (6-mer frequency, TF over GST control)"
TGGTCT,"1.52 fold enrichment (6-mer frequency, TF over GST control)","1.55 fold enrichment (6-mer frequency, TF over GST control)","1.39 fold enrichment (6-mer frequency, TF over GST control)","1.35 fold enrichment (6-mer frequency, TF over GST control)","1.28 fold enrichment (6-mer frequency, TF over GST control)","1.55 fold enrichment (6-mer frequency, TF over GST control)","1.44 fold enrichment (6-mer frequency, TF over GST control)","1.42 fold enrichment (6-mer frequency, TF over GST control)"
TGCCTC,"1.4 fold enrichment (6-mer frequency, TF over GST control)","1.32 fold enrichment (6-mer frequency, TF over GST control)","1.22 fold enrichment (6-mer frequency, TF over GST control)","1.39 fold enrichment (6-mer frequency, TF over GST control)","1.35 fold enrichment (6-mer frequency, TF over GST control)","1.4 fold enrichment (6-mer frequency, TF over GST control)","1.39 fold enrichment (6-mer frequency, TF over GST control)","1.36 fold enrichment (6-mer frequency, TF over GST control)"
CTACCA,"1.26 fold enrichment (6-mer frequency, TF over GST control)","1.21 fold enrichment (6-mer frequency, TF over GST control)","1.26 fold enrichment (6-mer frequency, TF over GST control)","1.23 fold enrichment (6-mer frequency, TF over GST control)","1.29 fold enrichment (6-mer frequency, TF over GST control)","1.26 fold enrichment (6-mer frequency, TF over GST control)","1.21 fold enrichment (6-mer frequency, TF over GST control)","1.26 fold enrichment (6-mer frequency, TF over GST control)"
AACTGG,"1.18 fold enrichment (6-mer frequency, TF over GST control)","1.23 fold enrichment (6-mer frequency, TF over GST control)","1.3 fold enrichment (6-mer frequency, TF over GST control)","1.23 fold enrichment (6-mer frequency, TF over GST control)","1.23 fold enrichment (6-mer frequency, TF over GST control)","1.26 fold enrichment (6-mer frequency, TF over GST control)","1.29 fold enrichment (6-mer frequency, TF over GST control)","1.31 fold enrichment (6-mer frequency, TF over GST control)"
GCTTCT,"1.64 fold enrichment (6-mer frequency, TF over GST control)","1.37 fold enrichment (6-mer frequency, TF over GST control)","1.5 fold enrichment (6-mer frequency, TF over GST control)","1.34 fold enrichment (6-mer frequency, TF over GST control)","1.43 fold enrichment (6-mer frequency, TF over GST control)","1.56 fold enrichment (6-mer frequency, TF over GST control)","1.4 fold enrichment (6-mer frequency, TF over GST control)","1.45 fold enrichment (6-mer frequency, TF over GST control)"
AAGCAT,"1.19 fold enrichment (6-mer frequency, TF over GST control)","1.09 fold enrichment (6-mer frequency, TF over GST control)","1.2 fold enrichment (6-mer frequency, TF over GST control)","1.08 fold enrichment (6-mer frequency, TF over GST control)","1.14 fold enrichment (6-mer frequency, TF over GST control)","1.06 fold enrichment (6-mer frequency, TF over GST control)","1.13 fold enrichment (6-mer frequency, TF over GST control)","1.14 fold enrichment (6-mer frequency, TF over GST control)"
ATCTTC,"1.45 fold enrichment (6-mer frequency, TF over GST control)","1.63 fold enrichment (6-mer frequency, TF over GST control)","1.6 fold enrichment (6-mer frequency, TF over GST control)","1.55 fold enrichment (6-mer frequency, TF over GST control)","1.43 fold enrichment (6-mer frequency, TF over GST control)","1.82 fold enrichment (6-mer frequency, TF over GST control)","1.49 fold enrichment (6-mer frequency, TF over GST control)","1.54 fold enrichment (6-mer frequency, TF over GST control)"
CCTTTC,"1.62 fold enrichment (6-mer frequency, TF over GST control)","1.54 fold enrichment (6-mer frequency, TF over GST control)","1.59 fold enrichment (6-mer frequency, TF over GST control)","1.5 fold enrichment (6-mer frequency, TF over GST control)","1.39 fold enrichment (6-mer frequency, TF over GST control)","1.75 fold enrichment (6-mer frequency, TF over GST control)","1.62 fold enrichment (6-mer frequency, TF over GST control)","1.62 fold enrichment (6-mer frequency, TF over GST control)"
TATGGC,"1.25 fold enrichment (6-mer frequency, TF over GST control)","1.23 fold enrichment (6-mer frequency, TF over GST control)","1.2 fold enrichment (6-mer frequency, TF over GST control)","1.27 fold enrichment (6-mer frequency, TF over GST control)","1.26 fold enrichment (6-mer frequency, TF over GST control)","1.23 fold enrichment (6-mer frequency, TF over GST control)","1.31 fold enrichment (6-mer frequency, TF over GST control)","1.29 fold enrichment (6-mer frequency, TF over GST control)"
AAGTAA,"1.27 fold enrichment (6-mer frequency, TF over GST control)","1.31 fold enrichment (6-mer frequency, TF over GST control)","1.27 fold enrichment (6-mer frequency, TF over GST control)","1.23 fold enrichment (6-mer frequency, TF over GST control)","1.27 fold enrichment (6-mer frequency, TF over GST control)","1.42 fold enrichment (6-mer frequency, TF over GST control)","1.28 fold enrichment (6-mer frequency, TF over GST control)","1.45 fold enrichment (6-mer frequency, TF over GST control)"
GATTAT,"1.06 fold enrichment (6-mer frequency, TF over GST control)","1.11 fold enrichment (6-mer frequency, TF over GST control)","1.04 fold enrichment (6-mer frequency, TF over GST control)","1.1 fold enrichment (6-mer frequency, TF over GST control)","1.18 fold enrichment (6-mer frequency, TF over GST control)","1.04 fold enrichment (6-mer frequency, TF over GST control)","1.04 fold enrichment (6-mer frequency, TF over GST control)","1.12 fold enrichment (6-mer frequency, TF over GST control)"
ATTTCC,"3.64 fold enrichment (6-mer frequency, TF over GST control)","3.98 fold enrichment (6-mer frequency, TF over GST control)","4.24 fold enrichment (6-mer frequency, TF over GST control)","3.68 fold enrichment (6-mer frequency, TF over GST control)","3.78 fold enrichment (6-mer frequency, TF over GST control)","6.17 fold enrichment (6-mer frequency, TF over GST control)","4.45 fold enrichment (6-mer frequency, TF over GST control)","4.99 fold enrichment (6-mer frequency, TF over GST control)"
